In the library only some 3.5% were active in any assay of this set; here they are far more common.
MITF inh – MITF inhibitors, primary screen, biochemical, AlphaScreen, human. 0.91% of 650,000 active. inhibition, % at 2.6 µM. AlphaScreen MITF homodimerization, bead proximity signal. Microphthalmia-associated transcription factor (Homo sapiens), O75030; in the data active means inhibition above about 50%
TEAD-YAP block – TEAD-YAP interaction inhibition, primary screen, TEAD-YAP interaction inhibitor project, luminescence, HEK-TIYL cells; TEAD-Gal4/YAP UAS-luciferase luminescence; inhibition, % at 9.12 µM; 1.4% of 640,000 active; in the data active means inhibition above about 32%
GPR151 ag – activators of human GPR151, primary screen, cell-based, PathHunter beta-arrestin, luminescence | PathHunter beta-arrestin GPR151 cells | activation, % at 11.2 µM | 1% of 650,000 active | AID 1508602, 2020; in the data active means activation above about 4.9%
FBW7 act – FBW7 E3 ligase activators, primary screen, biochemical, AlphaScreen, human. F-box/WD repeat-containing protein 7 (Homo sapiens), Q969H0. AlphaScreen FBW7–phospho-cyclin E peptide binding, activator screen. normalized activity (activation), % at 26.1 µM. 0.13% of 650,000 active; in the data active means normalized activity above about 1.9%;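 further: purified mutant Fbw7 with reduced substrate affinity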
Target sequence (Q969H0 whole entry, looked up): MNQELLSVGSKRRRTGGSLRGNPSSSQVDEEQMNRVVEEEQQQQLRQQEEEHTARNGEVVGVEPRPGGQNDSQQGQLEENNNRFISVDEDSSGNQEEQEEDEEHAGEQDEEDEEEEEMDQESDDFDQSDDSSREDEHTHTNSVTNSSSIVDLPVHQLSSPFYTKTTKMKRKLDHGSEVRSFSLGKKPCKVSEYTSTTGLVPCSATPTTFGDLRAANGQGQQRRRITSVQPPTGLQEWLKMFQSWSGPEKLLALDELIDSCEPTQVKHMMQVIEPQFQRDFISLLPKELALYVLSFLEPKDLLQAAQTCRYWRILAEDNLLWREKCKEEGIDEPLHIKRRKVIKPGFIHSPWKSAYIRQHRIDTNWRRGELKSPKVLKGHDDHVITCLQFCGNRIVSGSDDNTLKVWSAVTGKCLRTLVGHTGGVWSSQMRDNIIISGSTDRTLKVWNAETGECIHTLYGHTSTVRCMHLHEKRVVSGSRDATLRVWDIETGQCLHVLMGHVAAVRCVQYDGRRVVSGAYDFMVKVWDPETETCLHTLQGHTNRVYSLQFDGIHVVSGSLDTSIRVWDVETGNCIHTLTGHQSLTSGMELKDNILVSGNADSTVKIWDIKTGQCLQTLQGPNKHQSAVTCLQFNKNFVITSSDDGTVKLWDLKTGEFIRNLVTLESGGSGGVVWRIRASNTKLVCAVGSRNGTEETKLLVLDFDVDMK
MITF confirm – MITF inhibitors, retest of hits, confirmation, biochemical, AlphaScreen, triplicate; 16% of 4,700 active; inhibition, % at 2.6 µM; shares compounds with MITF inh; AlphaScreen MITF homodimerization, biotin/His-MITF beads; AID 1259372, 2018;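 active means inhibition above a cutoff derived from the DMSO control wells, cut at about 28% in these data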;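 further: inhibitors lower the bead chemiluminescence by keeping MITF from dimerizing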
AS interf DR – AlphaScreen optical interference compounds, dose response, counter-screen, biochemical, HTS; 6% of 480 active; IC50, µM; AID 1259373, 2018; shares compounds with MITF inh; AlphaScreen optical interference counterscreen, cell-free; call rule not given here
AS interf ctr – AlphaScreen optical interference compounds, counter-screen for MITF inhibitor project, biochemical, triplicate; LysRS AlphaScreen counterscreen, signal interference; inhibition, % at 2.6 µM; shares compounds with MITF inh; 7.6% of 4,700 active;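 active means inhibition above a cutoff derived from the DMSO control wells, cut at about 30% in these data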
Hits are given with their value; – = inactive; · = not tested or not shown; ! = not active in a repeat.

SMILES	MITF inh	TEAD-YAP block	GPR151 ag	FBW7 act	MITF confirm	AS interf ctr	others
CCOC1(OCC)N=C(N)C2(C#N)C(c3cccc(C)c3)C12C#N (stereo unspecified)	56	–	–	–	–	–
C=CCNCCOCCOc1ccc(Cl)cc1C(C)(C)C	69	–	–	–	–	–
O=C1N[C@H](CO)C(=O)N2CCN(C(=O)NCc3ccccc3)C[C@H]12	81.5	–	–	–	75.3	–	AS interf DR=–
Cc1ccc2cc(CN(CCO)S(=O)(=O)c3ccccc3)c(=O)[nH]c2c1	–	–	–	–	·	·
COc1ccc(C(CC(=O)N2CCCCC2)NS(=O)(=O)c2ccc(F)cc2)cc1 (stereo unspecified)	–	–	–	–	·	·
CCCOc1ccc(N)cc1N	56.6	–	–	–	110.2	–	AS interf DR=–
CCC(=O)NC(c1cccs1)c1ccc2ccccc2c1O (stereo unspecified)	–	–	–	–	·	·
Cc1ccccc1C(=O)Nc1ccc2c(c1)C(=O)NCCO2	51	–	–	–	–	–
COc1ccccc1-n1c(=S)sc2c(=O)n(-c3ccccc3)c(SCC(=O)c3ccc(Cl)cc3)nc21	67.7	–	–	–	–	–
CC(C)n1c(NCCN2CCOCC2)nc2c(NCCN3CCOCC3)ncnc21	67	–	–	–	–	–
CC1Cc2ccccc2N1CC(=O)Nc1sc2c(c1C(N)=O)CCC2 (stereo unspecified)	–	–	–	–	·	·
COc1ccccc1C(=O)Oc1ccc(C)cc1-n1nc2ccccc2n1	–	–	–	–	·	·
C/C(=N\NC(=O)c1cnccn1)c1cccs1	–	–	–	–	·	·
COCC(=O)NC1CCN(S(=O)(=O)c2cccc(C(C)=O)c2)CC1	–	–	–	–	·	·
CCOC(=O)c1c(NC(=O)C2CC2)sc(C(=O)N(C)C)c1C	–	–	–	–	·	·
CC1(C)Cc2c(sc(NC(=O)c3ccccc3)c2C(N)=S)CO1	–	–	–	–	·	·
Nc1nc(NCCOc2ccccc2)cc(N2CCc3ccccc3C2)n1	–	–	–	–	·	·
COc1ccccc1-n1c(SCC(=O)NNC=O)nnc1-c1ccc(C)cc1	83.6	–	–	–	–	–
N#Cc1c(C(F)(F)F)cc(-c2cccs2)nc1SCC(=O)O	–	–	–	–	·	·
O=C(CN1CCOCC1)Nc1ccccc1N1CCOCC1	87	–	–	–	–	–
CCC(C)c1ccccc1OCCCNCCCOC (stereo unspecified)	60.1	–	–	–	–	–
CCc1ccc(CN2CCN(Cc3cccc(Oc4ccccc4)c3)CC2)cc1	66.7	–	–	–	–	–
Cc1ccc(OCCOCCN2CCN(C)CC2)cc1	60	–	–	–	–	–
Cc1cc2c(nc3s/c(=C/c4cccc(O)c4)c(=O)n32)c(Br)c1C	–	–	–	–	·	·
C=CCn1c(SCC(=O)NCc2ccc3c(c2)OCO3)nc2sc3c(c2c1=O)CCC3	–	–	–	–	·	·
SMILES	MITF inh	TEAD-YAP block	GPR151 ag	FBW7 act	MITF confirm	AS interf ctr	others
O=C(/C(Br)=C/NCCCn1ccnc1)C(F)(F)F	65	–	–	–	40	99
COc1ccc(CN2CCN(S(C)(=O)=O)CC2)cc1	57	–	–	–	–	–
Cc1cccc(OCC(O)CNCCCn2ccnc2)c1 (stereo unspecified)	65.4	–	–	–	–	–
OCCCNc1ncnc2sccc12	–	–	–	–	·	·
Cc1ccc(NC(=O)CSC(=N)N)cc1	–	–	–	–	·	·
CC1Cc2ccccc2N1C(=O)CN1CCCN(CC(=O)N2c3ccccc3CC2C)CC1 (stereo unspecified)	62	–	–	–	–	–
c1cnc(Nc2nc(NCc3nc4ccccc4[nH]3)c3ncn(C4CCCCC4)c3n2)nc1	–	–	–	–	·	·
CC(C)(C)c1ccc(/C=C/C(=O)Nc2ccc(S(N)(=O)=O)cc2)cc1	–	–	–	–	·	·
COc1ccc2oc(=O)c(-c3nc4ccccc4s3)cc2c1	–	–	–	–	·	·
CCOC(=O)N1CCN(CC(=O)N2c3ccccc3Sc3ccccc32)CC1	53	–	–	–	–	–
COc1cccc(-c2cc(C(=O)N3CCN(C(=O)c4ccco4)CC3)[nH]n2)c1	–	–	–	–	·	·
CC(=O)c1cccc(Nc2c(-c3ccc(C)cc3)c(=O)c2=O)c1	–	–	–	–	·	·
CC(=O)NC(c1ccc(C(C)C)cc1)c1cc([N+](=O)[O-])c2cccnc2c1O (stereo unspecified)	–	–	–	–	·	·
CN(C)C(=O)c1sc2nc(-c3ccccc3)cc(C(F)(F)F)c2c1N	–	–	–	–	·	·
COc1cc(CN2CCN(CCO)CC2)cc([N+](=O)[O-])c1O	75	–	–	–	–	–
NC(=O)NC(=O)COC(=O)c1c2c(nc3ccccc13)/C(=C\c1ccco1)CCC2	61.2	–	–	–	79.4	–	AS interf DR=–
CCOc1ccccc1CN(CCc1ccc2c(c1)OCO2)Cc1cccnc1	78	–	–	–	–	–
OCC1CCCN1c1nc(NCc2ccccc2)c2ncn(-c3ccsc3)c2n1 (stereo unspecified)	–	–	–	–	·	·
CC1CN(C2CCN(S(=O)(=O)c3ccc(F)cc3)CC2)CC(C)O1 (stereo unspecified)	57	–	–	–	–	–
O=C(Nc1cccc(F)c1)c1ccc(Cl)c([N+](=O)[O-])c1	–	–	–	–	·	·
COCCNC(=O)c1cc(Nc2ccccc2)nc2ccccc12	–	–	–	–	·	·
O=C(O)/C(=C\c1ccccc1)NC(=O)c1cccc([N+](=O)[O-])c1	–	–	–	–	·	·
Oc1ccc(Cn2cnc3ccccc32)c2cccnc12	95	51	–	–	96	101
CS(=O)(=O)N1CCN(Cc2ccc(F)cc2)CC1	62	–	–	–	–	–
O=C1OC(c2ccc(Cl)cc2Cl)=N/C1=C\c1ccc([N+](=O)[O-])o1	56	–	–	–	51	–	AS interf DR=–
SMILES	MITF inh	TEAD-YAP block	GPR151 ag	FBW7 act	MITF confirm	AS interf ctr	others
CCNc1cc(Nc2ccc(-c3ccccc3)cc2)c([N+](=O)[O-])c2nonc12	–	–	–	–	·	·
O=P(O)(O)O[C@@H]1[C@H](O)[C@H](O)[C@@H](OP(=O)(O)O)[C@H](OP(=O)(O)O)[C@H]1O	54.2!	·	–	·	–	–
Cc1cc(NC(=O)CNCC2CCCO2)no1 (stereo unspecified)	54	–	–	–	–	–
COc1ccc(C(N)CC(=O)O)cc1OC (stereo unspecified)	–	–	–	–	·	·
COCc1ccc(O)c2ncccc12	91	91	–	–	109	101
Cn1c(SCc2cc(=O)n3c(n2)sc2ccccc23)nnc1C(F)(F)F	60.3	–	–	–	78.5	–	AS interf DR=–
Cc1cc(C)c(NS(=O)(=O)c2cc3c4c(c2)CC(=O)N4CCC3)c(C)c1	–	–	–	–	·	·
Cc1ccccc1NC(=O)c1ccccc1N(Cc1ccccc1)S(C)(=O)=O	55.5	–	–	–	–	–

Compound activity as filed in PubChem BioAssay.
